# Test results reported in PubChem BioAssay AID1508600 (Functional Genomics Laboratory (NCATS/FGL), 2020).
# About 3,700 (7%) of roughly 53,000 sequences were called active. Shown is part of a subset that was picked to be rich in actives. Unmarked numbers belong to inactive results.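 The calls were made as follows: active = gene knockdowns whose robust z-score for IL-1 alpha signal is at least 2 or at most -2, so actives lie on both sides; inactive = the rest.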
# Test: Components of the Cytosolic LPS Sensing Pathway: Gene Identification via Genome-wide siRNA Screen;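 also: robust z of the log signal after scaling to non-targeting control siRNA wells of the plate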
# Settings: RAW264.7 macrophages, IL-1a HTRF, actives lie on both sides, screened at 100 nM (by protocol), cells primed 5 h with Pam3CSK4 first
# Method in brief: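 Three distinct siRNAs per gene were tested singly at 100 nM in RAW264.7 macrophages. Following Pam3CSK4 priming and 24 hour LipidA transfection, IL-1a secretion was read by HTRF.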
row,Sequence,z-score
1,CCCUGAACAGGUCAUCUGUTT against Ctps2,0.822
2,CCCACCGAGACACCAUCUUTT against Syne4,-1.78
3,GGACCACUACAUCAUAUACTT against Lcn4,-1.17
4,GCGAUUCCUAGAGCUGAGCTT against Git1,-2.5 (active)
5,GGAGAGAGGACAACUUCUCTT against Mrm1,1.3
6,CCCAGUUCUGUCCUACUUATT against Efcab6,-2.79 (active)
7,GCCACUCACUAUGCUACUCTT against Pnpla2,-2.62 (active)
8,CGCGUAUCUGACCAGGUCATT against Ermard,0.889
9,GCCUGAGAUCGUGAACACUTT against Ccdc159,-0.0179
10,GUUCAAGAGGGAGCUGGAATT against Pomc,0.842
11,GCAAAUUUACCUCGGUUUUTT against Olfr46,0.388
12,GGAUCAUGCAAACCAAAGCTT against 4930522H14Rik,0.193
13,GCACUUCAAUCCAGUGUCUTT against Pdgfd,-1.27
14,GCAAAAUUAUCAGUGAGGATT against Nt5c3b,-2.54 (active)
15,CGGCACACUAAGAAACGGATT against Odf3l1,0.152
16,GAUCCGUUGGGAAAAGAACTT against Ssbp4,-0.881
17,GCCCUCCUUAUAGCUUAAUTT against Asic3,-2.2 (active)
18,GGACCACGCAAAAGAAUAUTT against Mtss1,0.0212
19,GGGAAAGUUUCUGCAUUCUTT against Lce1d,2.07 (active)
20,GAUGCCUUUUAUGGGUGCATT against Olfr61,0.0552
21,GCCGUUUCGUGUGGUAUUUTT against Tm4sf1,-2.64 (active)
22,GCUCCUGUACAGUUCAAACTT against Mrpl17,0.0768

row,Sequence,z-score
1,GAAGGCCAAUGAUCGGGAGTT against Neurog3,-2.1 (active)
2,GGGUUAGAGUAAGGUAUUATT against Tsn,-0.879
3,GGAACGUGAAUCUACAGCATT against Tex43,-2.73 (active)
4,AGAGGAAGCUCGAAAACGGTT against Zrsr2,-0.2
5,CCUACAGAGGUGCCAUUGUTT against Naa60,-0.244
6,CGUGCUGUAUGGCAAAGUUTT against Bst1,0.563
7,CGCAGACAACAAAGUAGAATT against Sars,0.738
8,GGGAUUGUGAAUUUCAUGUTT against Gca,1.3
9,GACCCAGGCUCUGCUCUUUTT against Olfr1413,0.413
10,GCGCAAACUUUAAUAACACTT against Zkscan1,0.604
11,GGAAUAUCGGACUUUUUCATT against Mis18bp1,0.635
12,GGAGCUGUAUGAGAUAGAGTT against Zfp566,4.15 (active)
13,GACCUUUCUCUUCUUGGCUTT against Olfr434,-2.1 (active)
14,GGAAUUAGUCUCCAAAUAUTT against Sh2d1b1,0.604
15,GCCUGUAAGGAGAAUCAGCTT against Car4,0.684
16,GGACCACCUAAGUUUAAGCTT against Pde6g,-0.557
17,CGAGUCAAUCAACUUGUCUTT against Olfr54,-0.882
18,GCAAAGAAGCUCUUUAGAGTT against Hoxc5,0.455
19,CGUUUCUCAGCAAACUUACTT against Il17a,0.669
20,GCUUAAUCAACUGGUACUATT against Olfr19,-1.7
21,GCCAGCUACCGAGUCUAUUTT against Tkt,2.8 (active)
22,GAGAGAGAAUACCACUGUGTT against Gm5431,-0.244

row,Sequence,z-score
1,GGCACUGUUCUCAUCUGUGTT against Olfr736,-2.41 (active)
2,GGGCUUUAGCCUGAGCGAUTT against Gpc1,-0.916
3,GGAUGAUUGCUGACGUGGATT against Bax,0.299
4,GGAGUUCCUCAAGAAUUUUTT against Arpc4,-1.39
5,GGAUUGCUUCACCACAUGUTT against Fes,2.44 (active)
6,CCUAAUGGUUCAGGAUACGTT against Pcdhb5,-0.641
7,GGAUUCAAGCAUCGGAUUGTT against Adamts6,1.11
8,GGCAAAGAUCUUAUGGAGATT against Csf3r,0.0079
9,GCCGUUUACCUUAGUCUGUTT against Cyb5rl,0.00283
10,CCCUGAAUAAGGCUGAUCUTT against Krt32,-0.801
11,GGAAGCUAUGAACAAUACATT against Sulf2,0.00856
12,GGGUUUGAUUCAUCAAAAATT against Peli1,0.314
13,GGCCACAAUGGAUCAGAUGTT against Gldn,1.53
14,GGCUAUCUACAAAAUGGUGTT against Vsnl1,-1.31
15,CCUGUCCUGAUGGUGAAACTT against Serpinb3c,0.619
16,GGUCAUUCACAAGUCCUUUTT against Serpinb6b,0.863
17,GGGCAAAAUAUAGCAAUGATT against Vmn1r233,-2.11 (active)
18,GGUAUUUUGACCGAAUCAATT against Add3,-0.294
19,UUUGCAUGUACAGAAUGCUTT against Olfr312,1.54
20,CCGUACAUCGAGAAAUACATT against Hal,2.36 (active)
21,GCCGGAUGGCACAUUCGUATT against Cda,-0.281
22,GGUGUCCUUUCAAGUUGAUTT against Spg11,2.15 (active)

row,Sequence,z-score
1,CCUGUAUGGAGUAAUGGAATT against Eif4ebp3,0.13
2,GGAUUCACCUGUUAUCUUUTT against Tapbpl,0.303
3,GCAGCCUAUGGAAGAUCACTT against Tle4,2.8 (active)
4,CCUCUGUCUGCUAAUAAGATT against R3hdm4,1.01
5,GGAAGAGGAGGAGUACAAGTT against Fnbp1,-0.0804
6,GGCUGCUCGAAUCAGUCAUTT against Slc27a3,0.237
7,GCACGUAGUAAGAUGUUACTT against Cnot9,-0.969
8,GCUCUUGCUACUUUUUUCUTT against Olfr823,-0.108
9,CGGUCUUUAUACACAUAUATT against Wnt7a,-0.0297
10,GCUGCUUUGGGCACAAGAUTT against Nppb,0.428
11,CCAUUUCAGGCAUGAAGAATT against Tsga10,-1.13
12,ACUAUGGUUGGUUCAAACGTT against Acat2,-1.23
13,GGUGUGAAGGAGAAGUUCATT against Atp6v1a,2.01 (active)
14,GGAGAAAUUGCCUUUGAUCTT against Pdik1l,0.416
15,CUAUGACACUUGGUUCCAUTT against Nxpe5,1.69
16,GGAAACCAUUGAAGAUGUUTT against Psmd13,-1.2
17,CCUUGGUGGUCUGAAAUAATT against Cyp4a31,-0.159
18,GGUGUUUGUUCGGAAGCUCTT against Pes1,-0.345
19,GGAUUUUGUUGACAAUGAUTT against Ncaph,-0.0936
20,GCAGAGACUCCAAAGCUCATT against Chd4,-2 (active)
21,CCUCAAGGCAGUUCAUAUUTT against Zfp790,-0.334
22,GGAACUUACACAUUUGUUCTT against Tnfsf13b,-1.11

row,Sequence,z-score
1,GUGUUUUACCAUUGGACAUTT against Klra20,1.58
2,CCCUGAAAAUUAUCGAGCGTT against Galnt18,-0.493
3,GGUGGAAUACUUGGAGCAGTT against Gstm4,2.98 (active)
4,GGAAUAUGACUACAUGAAATT against Calu,-0.0124
5,CGUGGAUAUCAGAAAGCAATT against Cfhr2,-0.487
6,GGAUGUGUCAGGAAAAUAGTT against Ctsm,-0.176
7,CGAAAAGGUGUGGCCAUCATT against Eif4a3,-0.664
8,GGAAGUCCUAUGAUUAAACTT against Zfand1,-0.633
9,CCUCAUAUAUCCCUAAUUATT against Camk1g,-0.982
10,CGGCAUGAGCAGUUUAUAUTT against Col19a1,-1.04
11,GGAAUUUCUUCAGGACACUTT against Procr,0.278
12,GGUGCUUCCAGAAUCUUUATT against Epha5,0.517
13,GCACUAAAGGGCUUUUCAUTT against Serping1,0.912
14,GGACCAAUUGGAUCCUUUUTT against Olfr1340,-1.6
15,GCAGUGUAUACCUGGGCUATT against 1700001C19Rik,0.388
16,GGAGACACAAAAGAAGAUATT against Sec14l4,-0.359
17,GGUCUACUCUUCAUAUCGCTT against Rab3d,-0.566
18,CCUACGAGUUUUGCAUUUATT against Slc25a51,-2.46 (active)
19,GCUCACCUUUCUUGAGAAATT against 4930579C12Rik,-0.179
20,GGCUAAAACUGCACAUAAATT against Pyroxd1,-3.43 (active)
